From ChEMBL document CHEMBL1961873, “Compounds: GSK PKIS; Assays: Nanosyn kinase panel” (2012) come the findings set out here.

Assay [1] addresses Death-associated protein kinase 1 (Homo sapiens) (UniProt P53355). The conditions noted are these: at 1 µM.
Assay [2] deals with T1, Serine/threonine-protein kinase DCLK2 (Homo sapiens) (UniProt Q8N568).
T1 sequence (whole entry): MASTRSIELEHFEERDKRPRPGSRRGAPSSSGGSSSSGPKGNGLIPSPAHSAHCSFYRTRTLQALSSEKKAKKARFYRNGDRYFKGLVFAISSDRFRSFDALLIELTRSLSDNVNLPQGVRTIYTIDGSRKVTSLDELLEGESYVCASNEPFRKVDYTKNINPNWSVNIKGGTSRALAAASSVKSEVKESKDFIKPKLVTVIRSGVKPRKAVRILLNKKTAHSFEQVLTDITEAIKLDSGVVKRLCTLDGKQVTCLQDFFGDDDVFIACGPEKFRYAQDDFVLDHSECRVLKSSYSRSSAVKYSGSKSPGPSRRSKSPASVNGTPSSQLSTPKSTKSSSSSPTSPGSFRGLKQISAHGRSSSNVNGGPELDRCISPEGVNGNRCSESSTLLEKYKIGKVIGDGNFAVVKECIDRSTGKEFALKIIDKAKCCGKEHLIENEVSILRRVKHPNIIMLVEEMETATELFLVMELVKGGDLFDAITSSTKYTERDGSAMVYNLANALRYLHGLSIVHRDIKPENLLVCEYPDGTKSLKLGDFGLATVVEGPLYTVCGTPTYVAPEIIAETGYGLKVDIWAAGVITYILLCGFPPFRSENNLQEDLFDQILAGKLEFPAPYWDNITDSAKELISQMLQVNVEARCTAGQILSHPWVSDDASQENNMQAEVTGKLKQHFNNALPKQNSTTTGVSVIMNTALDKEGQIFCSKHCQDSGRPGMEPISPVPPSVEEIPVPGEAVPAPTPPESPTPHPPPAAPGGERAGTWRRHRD
The conditions noted are these: at 0.1 µM.

In assay [3] the target is T1, Serine/threonine-protein kinase DCLK2 (Homo sapiens). The conditions noted are these: at 1 µM.
The target of assay [4] is MAP kinase-activated protein kinase 2 (Homo sapiens) (UniProt P49137). The conditions noted are these: at 0.1 µM.
Assay [5] shares this target. The conditions noted are these: at 1 µM.
Assay [6] addresses MAP kinase-activated protein kinase 3 (Homo sapiens) (UniProt Q16644). The conditions noted are these: at 0.1 µM.
Assay [7] shares this target. The conditions noted are these: at 1 µM.
In assay [8] the target is Serine/threonine-protein kinase MARK1 (Homo sapiens) (UniProt Q9P0L2). The conditions noted are these: at 0.1 µM.
Chain of Serine/threonine-protein kinase MARK1 (Homo sapiens) (Q9P0L2 whole entry, looked up): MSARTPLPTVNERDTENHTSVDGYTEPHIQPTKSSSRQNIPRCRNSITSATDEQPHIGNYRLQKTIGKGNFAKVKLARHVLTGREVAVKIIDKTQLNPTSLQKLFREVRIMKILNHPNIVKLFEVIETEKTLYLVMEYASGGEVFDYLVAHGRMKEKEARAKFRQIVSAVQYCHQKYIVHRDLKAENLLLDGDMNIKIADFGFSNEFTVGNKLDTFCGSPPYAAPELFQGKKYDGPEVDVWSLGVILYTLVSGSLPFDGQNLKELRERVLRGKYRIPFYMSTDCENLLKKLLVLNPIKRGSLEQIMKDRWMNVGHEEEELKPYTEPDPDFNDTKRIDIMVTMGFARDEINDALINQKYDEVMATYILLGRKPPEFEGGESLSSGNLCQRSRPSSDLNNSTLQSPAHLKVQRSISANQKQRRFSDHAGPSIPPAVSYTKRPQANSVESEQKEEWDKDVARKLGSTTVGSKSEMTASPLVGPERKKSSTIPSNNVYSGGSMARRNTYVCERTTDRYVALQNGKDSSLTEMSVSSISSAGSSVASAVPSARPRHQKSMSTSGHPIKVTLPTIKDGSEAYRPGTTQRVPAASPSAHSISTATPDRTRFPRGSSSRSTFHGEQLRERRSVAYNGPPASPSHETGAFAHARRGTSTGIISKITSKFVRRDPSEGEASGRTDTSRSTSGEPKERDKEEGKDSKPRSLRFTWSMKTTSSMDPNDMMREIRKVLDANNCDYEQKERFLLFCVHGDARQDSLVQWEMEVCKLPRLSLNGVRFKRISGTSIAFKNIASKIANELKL
For assay [9] the target is unchanged. The conditions noted are these: at 1 µM.
The target in assay [10] is MAP/microtubule affinity-regulating kinase 3 (Homo sapiens) (UniProt P27448). The conditions noted are these: at 0.1 µM.
Chain of MAP/microtubule affinity-regulating kinase 3 (Homo sapiens) (P27448 whole entry, looked up): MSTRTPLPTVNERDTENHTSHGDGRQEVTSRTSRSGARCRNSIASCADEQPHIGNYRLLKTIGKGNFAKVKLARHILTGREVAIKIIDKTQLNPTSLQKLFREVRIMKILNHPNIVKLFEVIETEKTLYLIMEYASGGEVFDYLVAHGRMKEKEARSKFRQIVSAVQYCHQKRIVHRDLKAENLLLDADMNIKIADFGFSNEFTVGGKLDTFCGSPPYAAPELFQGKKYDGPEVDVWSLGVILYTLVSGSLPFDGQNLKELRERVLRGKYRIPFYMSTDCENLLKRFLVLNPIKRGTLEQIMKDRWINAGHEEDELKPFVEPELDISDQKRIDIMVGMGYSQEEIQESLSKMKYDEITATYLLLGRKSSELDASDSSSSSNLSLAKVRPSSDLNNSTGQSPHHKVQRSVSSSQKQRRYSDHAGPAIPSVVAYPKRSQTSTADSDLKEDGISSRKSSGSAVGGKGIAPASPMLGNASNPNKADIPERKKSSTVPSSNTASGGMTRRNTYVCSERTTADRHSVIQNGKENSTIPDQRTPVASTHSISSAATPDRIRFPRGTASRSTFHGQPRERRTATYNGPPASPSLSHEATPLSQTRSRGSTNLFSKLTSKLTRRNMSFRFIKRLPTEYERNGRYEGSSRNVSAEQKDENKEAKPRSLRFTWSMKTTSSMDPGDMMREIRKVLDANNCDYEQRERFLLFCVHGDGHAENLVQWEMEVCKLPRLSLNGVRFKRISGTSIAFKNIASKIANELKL
Assay [11] has the same target. The conditions noted are these: at 1 µM.
The target of assay [12] is T2, MAP/microtubule affinity-regulating kinase 4 (Homo sapiens) (UniProt Q96L34).
T2 sequence (whole entry): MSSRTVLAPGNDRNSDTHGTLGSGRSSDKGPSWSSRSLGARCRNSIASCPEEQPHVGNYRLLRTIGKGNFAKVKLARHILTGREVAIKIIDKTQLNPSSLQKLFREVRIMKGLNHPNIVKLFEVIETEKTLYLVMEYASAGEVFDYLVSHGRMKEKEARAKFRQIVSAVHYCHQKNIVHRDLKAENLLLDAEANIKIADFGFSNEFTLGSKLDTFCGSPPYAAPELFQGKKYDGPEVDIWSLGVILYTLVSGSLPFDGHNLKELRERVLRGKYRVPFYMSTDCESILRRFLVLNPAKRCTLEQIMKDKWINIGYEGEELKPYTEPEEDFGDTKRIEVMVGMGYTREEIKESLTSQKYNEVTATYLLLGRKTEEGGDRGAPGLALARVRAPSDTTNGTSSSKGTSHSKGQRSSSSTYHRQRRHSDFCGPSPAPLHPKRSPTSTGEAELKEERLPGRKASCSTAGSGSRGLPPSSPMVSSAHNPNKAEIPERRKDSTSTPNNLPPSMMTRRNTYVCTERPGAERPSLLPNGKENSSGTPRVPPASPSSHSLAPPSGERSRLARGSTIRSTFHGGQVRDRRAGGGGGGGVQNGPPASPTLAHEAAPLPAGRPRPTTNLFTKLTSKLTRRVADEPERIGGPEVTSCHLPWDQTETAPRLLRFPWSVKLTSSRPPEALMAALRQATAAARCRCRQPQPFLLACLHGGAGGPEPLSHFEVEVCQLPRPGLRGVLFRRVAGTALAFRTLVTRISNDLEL
The conditions noted are these: at 0.1 µM.

Assay [13] addresses T2, MAP/microtubule affinity-regulating kinase 4 (Homo sapiens). The conditions noted are these: at 1 µM.
In assay [14] the target is Maternal embryonic leucine zipper kinase (Homo sapiens) (UniProt Q14680). The conditions noted are these: at 0.1 µM.
For assay [15] the target is unchanged. The conditions noted are these: at 1 µM.
Assay [16] addresses MAP kinase-interacting serine/threonine-protein kinase 1 (Homo sapiens) (UniProt Q9BUB5). The conditions noted are these: at 0.1 µM.
For assay [17] the target is unchanged. The conditions noted are these: at 1 µM.
In assay [18] the target is MAP kinase-interacting serine/threonine-protein kinase 2 (Homo sapiens) (UniProt Q9HBH9). The conditions noted are these: at 0.1 µM.
Chain of MAP kinase-interacting serine/threonine-protein kinase 2 (Homo sapiens) (Q9HBH9 whole entry, looked up): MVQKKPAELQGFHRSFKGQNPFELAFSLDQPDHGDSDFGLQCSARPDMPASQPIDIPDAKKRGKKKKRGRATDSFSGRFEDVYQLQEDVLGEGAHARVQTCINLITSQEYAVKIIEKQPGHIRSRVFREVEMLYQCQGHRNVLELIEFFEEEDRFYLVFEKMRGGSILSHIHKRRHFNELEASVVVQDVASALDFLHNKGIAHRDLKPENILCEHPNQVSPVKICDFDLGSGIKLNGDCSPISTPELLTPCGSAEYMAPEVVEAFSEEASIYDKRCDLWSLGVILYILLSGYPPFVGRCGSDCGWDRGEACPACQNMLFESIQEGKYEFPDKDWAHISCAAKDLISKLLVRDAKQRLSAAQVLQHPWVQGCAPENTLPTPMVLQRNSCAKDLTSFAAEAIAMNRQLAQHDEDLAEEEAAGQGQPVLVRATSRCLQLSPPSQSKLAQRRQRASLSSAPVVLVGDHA
For assay [19] the target is unchanged. The conditions noted are these: at 1 µM.
Assay [20] has as its target Serine/threonine-protein kinase MARK2 (Homo sapiens) (UniProt Q7KZI7). The conditions noted are these: at 0.1 µM.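 Also: mean percent inhibition of PAR-1Balpha kinase activity, reported from the GSK PKIS screen.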

Chain of Serine/threonine-protein kinase MARK2 (Homo sapiens) (Q7KZI7 whole entry): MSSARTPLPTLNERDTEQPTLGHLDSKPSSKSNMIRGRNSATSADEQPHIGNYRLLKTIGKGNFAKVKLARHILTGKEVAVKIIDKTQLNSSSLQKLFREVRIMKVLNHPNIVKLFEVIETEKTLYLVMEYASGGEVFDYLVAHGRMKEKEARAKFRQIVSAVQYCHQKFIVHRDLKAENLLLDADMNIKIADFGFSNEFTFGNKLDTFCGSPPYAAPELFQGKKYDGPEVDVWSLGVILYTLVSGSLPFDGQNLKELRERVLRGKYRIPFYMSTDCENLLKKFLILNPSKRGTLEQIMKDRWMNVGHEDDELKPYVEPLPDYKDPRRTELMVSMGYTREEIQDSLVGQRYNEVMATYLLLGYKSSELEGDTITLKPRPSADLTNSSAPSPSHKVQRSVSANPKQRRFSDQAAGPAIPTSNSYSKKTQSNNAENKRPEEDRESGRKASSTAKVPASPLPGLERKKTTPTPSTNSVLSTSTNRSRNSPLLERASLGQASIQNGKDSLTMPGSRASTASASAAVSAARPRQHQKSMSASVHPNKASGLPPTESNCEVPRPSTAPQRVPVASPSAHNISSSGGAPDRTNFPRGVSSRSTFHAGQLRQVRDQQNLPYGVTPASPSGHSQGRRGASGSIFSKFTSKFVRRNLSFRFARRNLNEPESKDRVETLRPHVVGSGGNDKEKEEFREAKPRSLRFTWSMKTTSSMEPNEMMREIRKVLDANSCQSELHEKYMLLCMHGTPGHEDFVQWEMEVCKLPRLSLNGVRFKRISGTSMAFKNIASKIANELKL
Chain of Death-associated protein kinase 1 (Homo sapiens) (P53355 whole entry, looked up): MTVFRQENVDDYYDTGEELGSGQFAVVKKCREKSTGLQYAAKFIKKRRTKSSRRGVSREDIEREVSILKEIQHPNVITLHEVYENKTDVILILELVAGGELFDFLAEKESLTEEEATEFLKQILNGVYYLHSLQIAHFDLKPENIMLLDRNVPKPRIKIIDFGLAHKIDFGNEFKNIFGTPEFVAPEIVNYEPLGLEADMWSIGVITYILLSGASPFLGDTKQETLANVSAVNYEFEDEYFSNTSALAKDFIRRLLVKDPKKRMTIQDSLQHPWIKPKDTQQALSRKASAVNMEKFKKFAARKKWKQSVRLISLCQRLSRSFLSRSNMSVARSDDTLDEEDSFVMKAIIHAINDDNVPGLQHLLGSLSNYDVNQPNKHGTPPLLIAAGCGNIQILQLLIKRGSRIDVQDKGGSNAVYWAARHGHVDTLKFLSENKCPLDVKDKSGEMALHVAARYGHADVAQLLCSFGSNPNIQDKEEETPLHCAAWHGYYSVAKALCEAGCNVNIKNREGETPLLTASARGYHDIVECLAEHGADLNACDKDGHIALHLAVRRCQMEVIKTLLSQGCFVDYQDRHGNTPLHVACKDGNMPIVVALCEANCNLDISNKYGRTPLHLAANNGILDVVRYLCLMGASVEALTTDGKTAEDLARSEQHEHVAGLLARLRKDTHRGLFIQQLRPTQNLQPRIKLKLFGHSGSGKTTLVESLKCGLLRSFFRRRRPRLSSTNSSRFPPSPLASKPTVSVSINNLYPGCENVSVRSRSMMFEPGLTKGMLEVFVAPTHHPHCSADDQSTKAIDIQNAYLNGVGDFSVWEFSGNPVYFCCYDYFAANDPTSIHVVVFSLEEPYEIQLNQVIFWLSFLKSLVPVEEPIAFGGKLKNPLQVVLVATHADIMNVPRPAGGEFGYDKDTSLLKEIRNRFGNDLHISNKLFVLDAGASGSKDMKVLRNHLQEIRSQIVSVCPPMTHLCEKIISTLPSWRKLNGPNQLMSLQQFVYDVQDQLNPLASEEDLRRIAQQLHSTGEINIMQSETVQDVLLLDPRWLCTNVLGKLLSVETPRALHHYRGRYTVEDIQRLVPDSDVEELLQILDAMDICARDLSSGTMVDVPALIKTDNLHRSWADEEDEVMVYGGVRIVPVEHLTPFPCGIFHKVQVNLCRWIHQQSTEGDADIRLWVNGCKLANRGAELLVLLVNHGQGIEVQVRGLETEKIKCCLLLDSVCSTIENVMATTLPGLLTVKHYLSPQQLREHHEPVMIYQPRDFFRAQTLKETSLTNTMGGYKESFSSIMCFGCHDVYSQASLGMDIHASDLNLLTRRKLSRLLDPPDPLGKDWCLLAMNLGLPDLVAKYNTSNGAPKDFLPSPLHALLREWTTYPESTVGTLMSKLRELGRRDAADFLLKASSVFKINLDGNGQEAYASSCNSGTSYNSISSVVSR
Chain of MAP kinase-activated protein kinase 3 (Homo sapiens) (Q16644 whole entry, looked up): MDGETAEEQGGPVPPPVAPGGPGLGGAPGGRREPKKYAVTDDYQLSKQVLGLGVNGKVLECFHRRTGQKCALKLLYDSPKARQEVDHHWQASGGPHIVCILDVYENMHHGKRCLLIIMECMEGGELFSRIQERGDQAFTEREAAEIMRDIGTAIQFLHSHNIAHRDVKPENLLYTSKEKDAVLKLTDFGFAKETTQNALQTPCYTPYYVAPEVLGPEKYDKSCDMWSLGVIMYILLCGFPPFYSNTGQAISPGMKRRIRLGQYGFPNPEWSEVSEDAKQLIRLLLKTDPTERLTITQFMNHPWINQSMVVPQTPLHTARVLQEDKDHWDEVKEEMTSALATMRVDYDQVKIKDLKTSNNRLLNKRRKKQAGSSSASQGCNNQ
Chain of MAP kinase-interacting serine/threonine-protein kinase 1 (Homo sapiens) (Q9BUB5 whole entry, looked up): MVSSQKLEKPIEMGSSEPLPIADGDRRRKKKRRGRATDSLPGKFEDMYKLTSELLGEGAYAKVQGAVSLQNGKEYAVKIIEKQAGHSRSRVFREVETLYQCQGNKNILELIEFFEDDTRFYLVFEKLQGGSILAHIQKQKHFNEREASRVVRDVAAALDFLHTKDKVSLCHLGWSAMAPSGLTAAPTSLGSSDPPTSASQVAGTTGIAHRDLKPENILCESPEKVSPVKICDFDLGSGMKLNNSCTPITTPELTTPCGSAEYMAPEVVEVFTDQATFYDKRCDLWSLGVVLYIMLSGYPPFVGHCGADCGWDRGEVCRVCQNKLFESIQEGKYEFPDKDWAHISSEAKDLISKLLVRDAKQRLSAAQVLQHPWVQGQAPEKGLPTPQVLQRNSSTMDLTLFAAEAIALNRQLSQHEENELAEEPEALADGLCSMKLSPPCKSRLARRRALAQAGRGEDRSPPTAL

Turning to `COc1ccccc1Nc1ncc(-c2ccccc2)o1`, the inhibition in [1] was -4.43%; in assay [2], 2.18%; in [3], 0.52%; in assay [4], -0.33%; in [5], -1.84%; in assay [6], 0.93%. In addition, the inhibition in [7] is 1.35%; in assay [8] it was 2.73%; in [9], 5.68%; in [10], 4.5%; in assay [11], 4.87%; in assay [12] it was 2.98%. Moreover, the inhibition in assay [13] was found to be 4.33%; in [14], 4.62%; in assay [15], 8.09%; in [16], 4.22%; in [17] it was 5.88%; in assay [18] it was 1.93%. In addition, the inhibition in assay [19] was 7.25%; in assay [20], 0.41%.
On to `O=C(Nc1n[nH]c2nc(-c3ccco3)c(Br)cc12)C1CC1`, for which the inhibition in [1] was 4.49%; in [2], -0.15%; in assay [3], 1.73%; in [4], 1.86%; in assay [5], 1.26%; in assay [6], 2.91%. In addition, the inhibition in assay [7] was 3.6%; in assay [8], 2.45%; in [9] it was 2.7%; in assay [10], 4.8%; in assay [11], -5.02%; in assay [12], 1.46%. Moreover, the inhibition in assay [13] was 2.43%; in assay [14] it was 2.96%; in [15] it was 7.3%; in assay [16], 3.3%; in assay [17], 13.9%; in assay [18], 1.26%. Moreover, the inhibition was 1.34% in assay [19] and -0.08% in assay [20].
As to `Nc1nc(-c2ccccn2)c(-c2ccc3ncccc3n2)s1`, the inhibition in assay [1] was 3.99%; in assay [2], 0.14%; in [3], -0.77%; in assay [4], 2.05%; in [5], 2.02%; in assay [6] it was 1.5%. The inhibition in [7] came to 3.66%; in assay [8], 3.28%; in [9], 6.18%; in [10], 2.5%; in [11], 8.13%; in assay [12] it was 0.3%. Besides, the inhibition in assay [13] was 2.26%; in [14] it was 3.67%; in assay [15] it was 7.64%; in assay [16], 2.16%; in [17], 5.61%; in [18], 1%. Also, the inhibition in assay [19] is 5.53%; in assay [20], -3.64%.
Take `Nc1nc(-c2ccc3c(c2)C(=Cc2cc(Br)c(O)c(Br)c2)C(=O)N3)cs1`: the inhibition in [1] was -4.53%; in [2] it was -3.76%; in assay [3] it was -0.78%; in assay [4] it was -1.56%; in [5] it was -1.55%; in assay [6] it was -1.77%. Moreover, the inhibition is -1.51% in [7]; 0.42% in assay [8]; 1.58% in assay [9]; -0.72% in assay [10]; -2.49% in assay [11]; 0.78% in [12]. In addition, the inhibition in assay [13] is 1.73%; in assay [14] it was 0.07%; in [15], 5.36%; in assay [16], -1.04%; in assay [17], 7.91%; in assay [18] it was 0.49%. The inhibition in assay [19] turned out to be 10.6%; in assay [20] it was 0%.
Consider `COc1ccc(-c2ccncc2)cc1C(N)=O`, for which the inhibition in assay [1] was 12.2%; in [2] it was -0.69%; in [3] it was 3.38%; in assay [4], 5.44%; in assay [5], 6.42%; in assay [6] it was 9.46%. Also, the inhibition is 12.5% in [7]; 2.8% in [8]; 4.12% in assay [9]; 3.29% in assay [10]; 5.66% in assay [11]; 1.72% in assay [12]. Moreover, the inhibition in assay [13] was 2.64%; in assay [14], 3.65%; in [15], 8.7%; in assay [16], 2.15%; in assay [17], 5.97%; in [18], 0.23%. Moreover, the inhibition in assay [19] came out at 6.75%.
For the compound `N#Cc1c(NC(=O)c2cccc3ccccc23)sc2c1CCCC2`, the inhibition is 9.29% in assay [1]; 0.23% in assay [2]; 0.08% in assay [3]; 4.07% in [4]; 3.83% in [5]; 8.24% in assay [6]. In addition, the inhibition is 8.43% in assay [7]; 3.26% in [8]; 3.28% in assay [9]; 2.5% in [10]; 0.94% in [11]; 2.49% in assay [12]. Also, the inhibition in [13] came to 1.96%; in assay [14], 4.2%; in assay [15] it was 7.39%; in assay [16], 1.49%; in assay [17], 4.73%; in assay [18], 1.09%. Moreover, the inhibition worked out at 1.55% in [19] and 0.64% in assay [20].
